# Assay outcomes deposited in PubChem by National Center for Advancing Translational Sciences (NCATS).
# This is a sample that favours compounds with a hit; in the whole collection about 1.2% have one here.
# GLS inh – glutaminase GLS (human) inhibition. 410,000 compounds, 0.21% hits. GLS enzymatic activity, qHTS titration. Potency, µM (highest dose often 45.5 µM), inactives show top-dose activity change, negative = inhibition, actives largely listed as inhibitors. O94925; further: potency means the concentration at half of the fitted maximal effect; on the % scale 0 is the no-effect control and ±100 the full control effect
#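 Glutamate formation by hKGA was monitored fluorometrically using coupled glutamate oxidase, HRP and Amplex Red. Substrate was added as 1 mM L-glutamine solution; incubation was 30 min at RT after an initial read.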
# TrxR1 substrate – is turned over as a substrate by rat TrxR1; O89049; purified TrxR1 substrate turnover, NADPH consumption readout; Potency, µM (series often up to 114 µM), inactives show at the top dose activity change, negative = substrate turnover; 390,000 compounds, 0.01% hits; further: potency means the concentration at half of the fitted maximal effect; on the % scale 0 is the no-effect control and ±100 the full control effect; nearly all actives have a fitted effect of over 50% in size
#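 Rat TrxR1, dispensed at 90 nM, was prereduced with 400 uM NADPH (final) for 5 min at ~22 deg C, then incubated with compound 15 min before 400 uM selenite. A first-read NADPH fluorescence drop versus no-compound background flagged substrates.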
# IDH1 R132H inh – blocks human mutant IDH1 R132H enzyme; O75874; IDH1-R132H enzyme, NADPH consumption, diaphorase/resazurin fluorescence; Potency, µM (highest dose often 76.6 µM), for the others: at the top dose activity change, negative = inhibition, actives largely listed as inhibitors; 390,000 compounds, 0.093% hits; AID 602179; further: potency means the concentration at half of the fitted maximal effect; on the % scale 0 is the no-effect control and ±100 the full control effect; nearly all actives have a fitted effect of over 65% in size
# Target sequence (O75874 whole entry R132H, stated change not applied): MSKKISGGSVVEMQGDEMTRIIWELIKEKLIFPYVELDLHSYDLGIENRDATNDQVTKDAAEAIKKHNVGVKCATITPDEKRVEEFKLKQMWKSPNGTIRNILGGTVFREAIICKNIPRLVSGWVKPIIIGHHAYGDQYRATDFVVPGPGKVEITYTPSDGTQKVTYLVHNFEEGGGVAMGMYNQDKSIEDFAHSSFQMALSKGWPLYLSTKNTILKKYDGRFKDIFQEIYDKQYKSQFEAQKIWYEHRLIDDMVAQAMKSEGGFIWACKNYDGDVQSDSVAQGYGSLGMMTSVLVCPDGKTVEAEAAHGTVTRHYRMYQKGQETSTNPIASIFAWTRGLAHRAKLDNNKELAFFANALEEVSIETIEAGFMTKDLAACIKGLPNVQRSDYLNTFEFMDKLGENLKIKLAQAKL
#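 IDH1-R132H (0.5 ug/mL dispensed) in pH 7.5 Tris buffer was preincubated 30 min with compound, then given a substrate mix of 0.016 mM NADPH and 2 mM alpha-KG for 80 min at room temperature; remaining NADPH was read by diaphorase/resazurin fluorescence.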
# rTrxR1 inhibitor – rat TrxR1 inhibition; Potency, µM (doses to about 114 µM), for inactives: at the top dose activity change, negative = inhibition, hits mostly inhibitors; recombinant rTrxR1, NADPH fluorescence consumption, selenite substrate; 390,000 compounds, 1% hits; further: potency means the concentration at half of the fitted maximal effect; on the % scale 0 is the no-effect control and ±100 the full control effect; nearly all actives have a fitted effect of over 65% in size
#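 Rat TrxR1 (90 nM in the dispensed reagent) was pre-reduced with 400 uM NADPH for 5 min at room temperature, then incubated with compound for 15 min. After 400 uM selenite was added, NADPH fluorescence (Ex 340/Em 450 nm) was followed for 8 min.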
# IDH1 autofl – autofluorescence interference, mutant IDH1 hit counter-screen; 750 tested, under 10 active; inhibition of signal, % at 51.2 µM; shares compounds with IDH1 R132H inh; Resorufin detection reagent fluorescence interference, cell-free;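 further: 0% = wells with normal resorufin and full inhibition = wells lacking resorufin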
# WT IDH1 inh – inhibits human wild-type IDH1, mutant selectivity check; shares compounds with IDH1 R132H inh; WT IDH1 enzyme, NADPH diaphorase/resazurin fluorescence; Potency, µM (doses to about 115 µM), without a hit: top-dose activity change, negative = inhibition, hits mostly inhibitors; 750 compounds, 9% hits; AID 623995;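 further: potency means the concentration at half of the fitted maximal effect; 0% = full WT IDH1 enzyme control and full inhibition = no enzyme wells; nearly all actives have a fitted effect of over 55% in size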
# Target sequence (O75874 whole entry, looked up): as the sequence (O75874 whole entry R132H, stated change not applied) above, with H132R counted along it
# mIDH1 confirm – mutant IDH1 (human) inhibition, confirmed; shares compounds with IDH1 R132H inh; IDH1 R132H enzyme, NADPH diaphorase/resazurin fluorescence; Potency, µM (doses to about 76.6 µM), for the others: at the top dose activity change, negative = inhibition, most hits filed as inhibitors; 750 compounds, 83% hits; further: potency means the concentration at half of the fitted maximal effect; nearly all actives have a fitted effect of over 50% in size
# * = called active by the depositor; ? = inconclusive; . = not tested or not shown; [ ] = another dose, or the depositor's remark. The call rests on the fitted dose curve; in most records, active means well fitted curve in the direction sought with a large enough effect; inconclusive means small, poorly fitted or top-dose-only effect, or another doubt; inactive means no such curve, though single readings can be large; an effect the other way counts as inactive or inconclusive.
SMILES,GLS inh,TrxR1 substrate,IDH1 R132H inh,rTrxR1 inhibitor,IDH1 autofl,WT IDH1 inh,mIDH1 confirm
CCc1ccc(NC(=O)Cn2c(=O)n(-c3cc(OC)c(OC)c(OC)c3)c(=O)c3ccccc32)cc1,6%,9%,21%,24%,.,.,.
O=C(NCCCc1nc2ccccc2n1CCCCOc1ccccc1)C1CCCCC1,.,-6%,.,7%,.,.,.
N=c1c(S(=O)(=O)c2ccccc2)cc2c(=O)n3ccccc3nc2n1C1CCCC1,3%,8%,18µM*,26%,0,5%,7.1µM*
COc1ccc(N(CC(=O)N2CCN(c3ccc(Cl)cc3)CC2)S(=O)(=O)c2c(C)n[nH]c2C)cc1,7%,7%,?,20%,-2,-7%,13µM*
Cc1ccccc1C1=C/C(=C(\SS/C(C(=O)c2ccc(OCC(=O)O)c(Cl)c2Cl)=C2\C=C(c3ccccc3C)SS2)C(=O)c2ccc(OCC(=O)O)c(Cl)c2Cl)SS1,?,-17%,12µM*,?,1,0%,40µM*
O=C(CSc1nc2ccccc2c(=O)n1CCC(=O)NC1CCCCC1)Nc1ccccc1Cl,-10%,-3%[57.1 µM],-16%,16%[57.1 µM],.,.,.
CCN(CC)C(=O)c1sc2c(c1C)c(=O)n(CCc1ccccc1)c(=O)n2Cc1cc(C)ccc1C,3%,2%[57.1 µM],10µM*,12%[57.1 µM],-8,-2%,8.9µM*
Cc1cccc(NC(=O)Cn2c(=O)c3cccn3c3ccccc32)c1C,1%,6%,0%,20%,.,.,.
CCOC(=O)C1Nc2c(F)cc(C)cc2C2c3ccccc3CC12 (stereo not drawn),4%,-4%,-2%[38.3 µM],3%,.,.,.
COc1ccc(Cl)cc1-n1c(=S)sc2c(=O)[nH]c(SCC(=O)NCCC(C)C)nc21,?,-8%,37µM*,-12%,3,7%,11µM*
CC(=O)Oc1cccc(N2C(=O)C3C(C2=O)C2C=CC3C23CC3)c1 (stereo not drawn),-9%,2%,0%,-17%,.,.,.
Cc1ccc(CS(=O)(=O)c2ncc(Cl)c(C(=O)Nc3nc4ccc(C)cc4s3)n2)cc1,-2%,1%,-11%,?,.,.,.
CC1CN(C(=O)c2ccc(NS(=O)(=O)c3ccc(C(C)(C)C)cc3)cc2)CC(C)O1 (stereo not drawn),4%,7%,?,10%,-9,7%,35µM*
O=C(/C=C/c1ccco1)Nc1ccc(F)cc1,-6%,1%[57.1 µM],.,?,.,.,.
Cc1ccc(C(C(=O)NC2CCCC2)N(C(=O)Cc2cccs2)c2ccc3c(c2)OCCO3)cc1 (stereo not drawn),-2%,6%,?,47%[57.1 µM],.,.,.
Cc1ccc(CNC(=O)c2ccc(CSCc3c(F)cccc3Cl)o2)cc1,-4%,-2%[57.1 µM],40µM*,3%[57.1 µM],4,-1%,0%
Nc1c(C(=O)NCc2ccccc2)sc2nc(N3CCOCC3)c3c(c12)CCCC3,-5%,93%[57.1 µM],?,10%[57.1 µM],4,?,7.9µM*
CCN(CC)C(=O)c1sc2c(c1C)c(=O)n(-c1ccc(C)c(C)c1)c(=O)n2Cc1cccc(Cl)c1,-1%,-6%[57.1 µM],?,9%[57.1 µM],-10,-2%,13µM*
O=[N+]([O-])c1ccc(Sc2ccncn2)c([N+](=O)[O-])c1,0%,.,-5%,.,.,.,.
CCCCCCCCn1c2c(c(=N)c3ccccc31)CCC2,0%,6%[57.1 µM],-3%,16%[57.1 µM],.,.,.
CC(C)c1ccc(OCc2ccc(C(=O)N3CCCC3)o2)cc1,7%,11%,8%,-24%,.,.,.
CCOc1cc(/C=C2/C(=O)ON=C2C)ccc1OCc1ccccc1F,-1%,6%[11.4 µM],21µM*,-26%[11.4 µM],2,?,28µM*
COc1cc2cnc(-c3ccccc3)c(-c3ccc(C#N)cc3)c2cc1OC,4%,13%,32µM*,10%[57.1 µM],0,?,8.9µM*
O=C(/C=C/c1cccs1)Nc1scc(-c2ccccc2)c1C(=O)O,-28%,10%[57.1 µM],?,24%[57.1 µM],-25,35µM*,35µM*
COc1ccc(OC)c(CCNc2nc3cc(OC)c(OC)cc3c3nc(-c4cccnc4)nn23)c1,0%,-1%,5%,0%,.,.,.
SMILES,GLS inh,TrxR1 substrate,IDH1 R132H inh,rTrxR1 inhibitor,IDH1 autofl,WT IDH1 inh,mIDH1 confirm
Cc1ccc(N(C(=O)C(F)(F)F)C(C(=O)NC2CCCCC2)c2cccs2)cc1 (stereo not drawn),9%,12%,?,22%,0,-8%,11µM*
CSC1=NC(=O)/C(=C/c2ccc(SC)cc2)S1,-9%,-2%[57.1 µM],35µM*,10%[57.1 µM],-3,71µM*,40µM*
CC1CCN(CCOc2ccccc2-c2ccccc2)CC1,6%,9%[57.1 µM],7%,5%[57.1 µM],.,.,.
O=C(NCN1CCc2ccccc2C1)c1ccccc1,9%,6%[57.1 µM],3%,11%[57.1 µM],.,.,.
Cc1onc(-c2c(F)cccc2Cl)c1C(=O)Nc1cc(S(=O)(=O)N2CCCCC2)ccc1O,0%,-10%,52µM*,0%,8,-4%,35µM*
CCn1cc(C(=O)NCc2ccco2)c(=O)c2cc(S(=O)(=O)N3CCC(C)CC3)ccc21,-6%,-8%,33µM*,-12%,2,3%,18µM*
COCCNC(=O)CSc1nc2ccccc2nc1Cc1ccc(C)cc1,-14%,1%[57.1 µM],26%,10%[57.1 µM],.,.,.
COc1ccc(C2C(C#N)=C(SCC(=O)Nc3ccc(C)cc3)NC3=C2C(=O)CC(C)(C)C3)cc1 (stereo not drawn),1%,16%,13µM*,13%[57.1 µM],-4,8%,7.1µM*
O=C1CCSC2(C(=O)N(Cc3ccc(F)cc3)c3ccccc32)N1c1ccc(Cl)cc1 (stereo not drawn),-4%,3%,?,30%,-8,-15%,20µM*
CC(=O)c1ccc(NC(=O)c2sc3nc(N4CCOCC4)c4c(c3c2N)CCCC4)cc1,8%,-5%,?,16%,-4,-5%,6.3µM*
Cc1ccc(N2CCN(Cc3nnc(-c4ccc5c(c4)OCO5)o3)CC2)c(C)c1,1%,7%,-12%,11%,.,.,.
COC(=O)N1CCN(/[N+]([O-])=N/Oc2ccc([N+](=O)[O-])cc2[N+](=O)[O-])CC1,.,-8%,.,?,.,.,.
